In PubChem BioAssay (NCATS):
Values joined by “and” are separate entries in the source; they are usually repeats but may differ in a detail not shown here. Identical values can stand only once. Records with an inconclusive call do not appear. A structure can be active in one record and inactive in another. Active and inactive are the calls of the source. Calls follow the shape of the dose curve; as a rule, active = well fitted inhibition curve with a large enough effect; inconclusive = small, poorly fitted or top-dose-only effect; inactive = flat fitted curve, though single readings scatter.

Tests used:
[1] = tested on: W2; assay: qHTS profiling for inhibitors of Plasmodium falciparum proliferation (AID 504749); also: potency is read from the fitted curve at half-maximal effect; conditions: P. falciparum in erythrocytes, SYBR Green DNA, 72 h; series mostly up to 28.7 µM
Summary of the method: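 P. falciparum-infected erythrocytes (0.3% parasitemia, 2.5% hematocrit) incubated with compound 72 h at 37 C, 5% CO2. Parasite DNA detected by SYBR Green after lysis, overnight at room temperature; normalised to 0.29 uM artemisinin and DMSO.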

[2] = tested on: CRL-7250; assay: Cytotoxic Profiling of Annotated Libraries Using Quantitative High-Throughput Screening (AID 1296008); conditions: Five cell lines viability, CellTiter-Glo ATP luminescence, 48-72 h; max response: stronger effect = lower value; also: potency is read from the fitted curve at half-maximal effect; as to max response: % is scaled to controls: 0 for no effect and ±100 for the full control effect
Summary of the method: (§1)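 Cells exposed to compounds for 48 or 72 hr at 37 degrees Celsius. Viability read as ATP-coupled luminescence with CellTiter-Glo after 10 min at room temperature.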

[3] = tested on: HEK293; assay: as above; conditions: Five cell lines viability, CellTiter-Glo ATP luminescence, 48-72 h; max response: stronger effect = lower value
Summary of the method: as §1

[4] = tested on: HaCat; assay: as above; conditions: Five cell lines viability, CellTiter-Glo ATP luminescence, 48-72 h; max response: stronger effect = lower value
Summary of the method: as §1

[5] = tested on: KB-3-1; assay: as above; conditions: Five cell lines viability, CellTiter-Glo ATP luminescence, 48-72 h; max response: stronger effect = lower value
Summary of the method: as §1

[6] = tested on: NIH3T3; assay: as above; conditions: Five cell lines viability, CellTiter-Glo ATP luminescence, 48-72 h; max response: stronger effect = lower value
Summary of the method: as §1

[7] = tested on: HEK293T; assay: qHTS assay to identify novel small-molecules to repurpose for Merkel cell carcinoma treatment (AID 1296009); conditions: MCC and control cell lines, CellTiter-Glo viability, 72 h
Summary of the method: (§2)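 Cells were treated for 72 hr at 37 degree celsius with compounds in 8- or 11-point dose response. Viability was read by CellTiter-Glo luminescence, normalized to no-cell (cytotoxicity) and DMSO controls.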

[8] = tested on: MCC-13; assay: as above; conditions: MCC and control cell lines, CellTiter-Glo viability, 72 h; series mostly up to 46 µM
Summary of the method: as §2

[9] = tested on: MCC-26; assay: as above; conditions: MCC and control cell lines, CellTiter-Glo viability, 72 h; series mostly up to 46 µM
Summary of the method: as §2

[10] = tested on: HACAT; assay: as above; conditions: MCC and control cell lines, CellTiter-Glo viability, 72 h; series mostly up to 44.8 µM
Summary of the method: as §2

[11] = at 44.8 µM (top of the series) unless noted
Also: nearly all actives have a fitted effect of over 60% in size.

NCCc1cnc[nH]1
inactive: Potency [1] | outcome [2] | max response [3] 4.08% | outcome [3] | max response [4] -11% and 1.72% | max response [5] -8.33% | outcome [5] | max response [6] -6.9% | outcome [6] | outcome [7, 11] | Potency [8] | Potency [9]

CC(C)(C)C(=O)Oc1ccc(S(=O)(=O)Nc2ccccc2C(=O)NCC(=O)O)cc1
inactive: Potency [1] | max response [2] 4.89% | outcome [2] | max response [3] -6.47% | outcome [3] | max response [4] -9.37% | outcome [4] | max response [5] -8.85% | outcome [5] | max response [6] -7.41% and -3.91% | outcome [10] | outcome [7, 11] | Potency [8] | Potency [9]

Cc1ccc(-c2cc(C(F)(F)F)nn2-c2ccc(S(N)(=O)=O)cc2)cc1
inactive: max response [2] -3.61% | outcome [2] | max response [3] -17.2% | max response [4] 4.57% and -3.85% | outcome [4] | max response [5] -4.37% and -12.4% | outcome [5] | max response [6] 4.24% | outcome [10] | Potency [8] | Potency [9]
active: Potency [1] 6.75 µM

C[C@H]1c2cccc(O)c2C(O)=C2C(=O)[C@]3(O)C(O)=C(C(N)=O)C(=O)[C@@H](N(C)C)[C@@H]3[C@@H](O)[C@@H]21
inactive: max response [2] -2.19% | outcome [2] | max response [3] -8.48% | outcome [4] | max response [5] 10.8% and -8.7% | max response [6] 1.59% | outcome [6] | outcome [10] | Potency [8] | Potency [9]

Cn1ccc2cc3c(cc21)CCN3C(=O)Nc1cccnc1
inactive: max response [2] -6.32% | outcome [2] | max response [3] -20.9% | outcome [3] | max response [4] -2.9% | max response [5] 29.1% and 8.13% | max response [6] 0.531% | outcome [6] | outcome [7, 11] | Potency [8] | Potency [9]

CC(C)(Oc1ccc(C2CC2(Cl)Cl)cc1)C(=O)O (configuration not stated)
inactive: Potency [1] | max response [2] -2.5% | outcome [2] | max response [3] -10.2% | max response [4] -0.292% | outcome [4] | outcome [5] | outcome [6] | outcome [10] | Potency [8]

CCOC(=O)C(C)(C)Oc1ccc(Cl)cc1
inactive: Potency [1] | max response [2] 2.19% and -5.27% | max response [3] 4.89% | outcome [3] | outcome [4] | max response [5] 9.24% and 4.33% | outcome [6] | outcome [10] | outcome [7, 11] | Potency [8] | Potency [9]

CC(=O)OCC(CCn1cnc2cnc(N)nc21)COC(C)=O
inactive: Potency [1] | max response [2] 3.84% | outcome [2] | outcome [3] | max response [4] 1.33% and 3.92% | max response [5] 12.3% and 3.49% | max response [6] 3.32% | outcome [6] | outcome [7, 11] | Potency [8] | Potency [9]

NCCS(=O)(=O)O
inactive: max response [2] -1.77% and -3.17% | max response [3] -1.38% | outcome [3] | outcome [4] | max response [5] 9.43% | max response [6] 0.192% | outcome [6] | outcome [10] | outcome [7, 11] | Potency [8] | Potency [9]

Clc1ccc2nsnc2c1NC1=NCCN1
inactive: Potency [1] | max response [2] 0.544% and 2.61% | max response [3] -8.03% | outcome [3] | max response [4] 2.64% | outcome [4] | max response [5] -0.508% and 0.187% | max response [6] 1.46% | outcome [6] | outcome [10] | outcome [7, 11] | Potency [8]

CCCNCC(O)COc1ccccc1C(=O)CCc1ccccc1 (configuration not stated)
active: Potency [1] 0.379 µM | Potency [3] 21.1 µM
inactive: max response [2] -5.96% | outcome [2] | max response [4] -2.94% | outcome [4] | max response [5] -15.9% and 1.74% | max response [6] -20.3% and -9.95% | outcome [10] | Potency [8] | Potency [9]

Cc1cc(C(C)(C)C)c(O)c(C)c1CC1=NCCN1
active: Potency [3] 9.35 µM
inactive: Potency [1] | max response [2] 4.59% and 1.76% | outcome [2] | max response [3] -3.25% | max response [4] -9.17% and -0.1% | outcome [4] | max response [5] 1.72% and -15.7% | max response [6] 3.71% | outcome [6] | outcome [10] | Potency [8]

CC1(C)O[C@H]2CC(=O)OC[C@]23[C@H]2CC[C@@]4(C)[C@H](c5ccoc5)OC(=O)[C@H]5O[C@]54[C@]2(C)C(=O)C[C@@H]13
inactive: max response [2] 2.33% and 4% | outcome [2] | max response [3] -8.07% | outcome [3] | max response [4] -5.81% | outcome [4] | max response [5] -3.61% and 0.55% | outcome [5] | max response [6] -0.469% and 1.76% | outcome [6] | outcome [10] | outcome ([7]; at 17.4 µM (top of the series)) | outcome ([7]; at 44.8 µM (top of the series)) | Potency [8]

COc1ccc2c(c1)c(CC(=O)O)c(C)n2C(=O)c1ccc(Cl)cc1
inactive: outcome [2] | max response [3] -16.4% | outcome [3] | max response [4] -5.33% | outcome [4] | max response [5] 0.589% and -8.59% | max response [6] -1.64% and 1.2% | outcome [10] | outcome [7, 11] | Potency [8]

CC[N+](CC)(CC)CCOc1cccc(OCC[N+](CC)(CC)CC)c1OCC[N+](CC)(CC)CC
inactive: Potency [1] | max response [2] -17.1% and -8.63% | max response [3] -0.136% | outcome [3] | max response [4] -16.7% | outcome [4] | max response [5] -10.5% and -5.4% | max response [6] -12.2% | outcome [6] | outcome [10] | outcome [7, 11] | Potency [8] | Potency [9]

NCCCCCC(=O)O
inactive: Potency [1] | max response [2] -1.72% | outcome [2] | max response [3] -1.96% and 0.967% | outcome [4] | max response [5] 14.6% and 4.29% | max response [6] -2.83% and -5.79% | outcome [10] | Potency [8] | Potency [9]

CCc1cccc2c3c([nH]c12)C(CC)(CC(=O)O)OCC3 (configuration not stated)
inactive: max response [2] -0.931% | max response [3] 1.01% | outcome [3] | max response [4] 2.9% | outcome [4] | max response [5] -15.8% and -6.31% | max response [6] 3.41% and -0.401% | outcome [10] | outcome [7, 11] | Potency [8]

COc1ccc(C2CNC(=O)C2)cc1OC1CCCC1 (configuration not stated)
inactive: max response [2] -1.68% | outcome [2] | max response [3] 0.111% | outcome [3] | max response [4] -13.7% | outcome [4] | max response [5] 0.0275% and -1.99% | max response [6] -5.87% | outcome [6] | outcome [10] | outcome [7, 11] | Potency [8] | Potency [9]

O=C1N(c2ccccc2)c2ccccc2C1(Cc1ccncc1)Cc1ccncc1
inactive: Potency [1] | max response [2] -6.52% and 2.8% | max response [3] 2.06% | outcome [3] | max response [4] 2.97% | outcome [4] | max response [5] 0.123% | outcome [5] | max response [6] -1.99% and -3.96% | outcome [10] | outcome [7, 11] | Potency [8] | Potency [9]

NC12CC3CC(CC(C3)C1)C2
inactive: Potency [1] | outcome [2] | max response [3] 1.92% | outcome [3] | max response [4] 3.56% | outcome [4] | max response [5] 5.54% and 19.1% | max response [6] 1.39% | outcome [6] | outcome [10] | outcome [7, 11] | Potency [8] | Potency [9]

Cn1cnc2c1c(=O)[nH]c(=O)n2C
inactive: Potency [1] | outcome [2] | max response [3] 1.79% | outcome [4] | max response [5] 6.57% | max response [6] 1.38% | outcome [10] | Potency [8] | Potency [9]
active: Potency [3] 9.35 µM | Potency [5] 20.9 µM | Potency [6] 26.4 µM

COc1ccc2[nH]cc(CCNC(C)=O)c2c1
inactive: Potency [1] | max response [2] -2.01% and -27.6% | max response [3] 0.212% | outcome [3] | max response [4] -2.62% | outcome [4] | max response [5] 5.26% and 4.62% | max response [6] 1.71% | outcome [6] | outcome [10] | outcome [7, 11] | Potency [8] | Potency [9]

C[C@](N)(Cc1ccc(O)c(O)c1)C(=O)O
inactive: Potency [1] | max response [2] -8.13% and -6.61% | max response [3] -6.72% | outcome [3] | max response [4] -5.55% | outcome [4] | max response [5] -5.5% and -5.11% | max response [6] 4.4% | outcome [10] | outcome [7, 11] | Potency [8]

NC(=O)OCC(COC(N)=O)c1ccccc1
inactive: max response [2] 2.98% and -7.95% | max response [3] -9.25% | outcome [3] | outcome [4] | max response [5] -1.19% | max response [6] -0.687% | outcome [6] | outcome [10] | outcome [7, 11] | Potency [8]

CN(C)c1nc(N(C)C)nc(N(C)C)n1
inactive: Potency [1] | max response [2] -4.79% | outcome [2] | max response [3] -4.81% and -7.03% | max response [4] -7.57% and -4.4% | max response [5] 0.844% and 0.45% | max response [6] 1.4% and 1.9% | Potency [8]
